Compound activity: PubChem, National Center for Advancing Translational Sciences (NCATS)
Epigenetic reg – Quantitative High-Throughput Screen for Regulators of Epigenetic Control | 280,000 tested, 0.2% active | Potency, µM (titrated, usually from 53.9 µM), for the others: at the highest dose GFP activation, actives largely listed as activators | murine LDR cells, GFP reporter derepression, 30 h; note: % of control where 0% means no effect; nearly all actives have a fitted effect of over 60% in size
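GFP-positive cell count by laser-scanning cytometry (objects 20–120 um) after 30 h, 37 C compound exposure of murine LDR cells; reporter is CMV-GFP integrated at a silenced locus, inducible by HDAC or DNMT inhibitors.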
PINK1 modulator – A Quantitative High throughput Screen to Identify Chemical Modulators of PINK1 Expression. PINK1 immunofluorescence, high-content cytometry, 24 h. Potency, µM (doses to about 76.6 µM), without a hit: at the top dose activation (PINK1 increase), hits mostly activators. 410,000 tested, 0.2% active. AID 624263, 2012; active = well fitted activation curve with a large enough effect; inconclusive = small, poorly fitted or top-dose-only effect; cell line not stated here; note: % of control where 0% means no effect; nearly all actives have a fitted effect of over 65% in size
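PINK1 protein, normally rapidly degraded, was detected by immunofluorescence after 24 hour compound treatment of a stable cell line. Titration data (5 concentrations) came from laser-scanning cytometry, with CCCP-treated wells as controls.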
Sfp inh – qHTS Assay for Inhibitors of Bacillus subtilis Sfp phosphopantetheinyl transferase (PPTase); 310,000 tested, 3.5% active; 4'-phosphopantetheinyl transferase ffp (Bacillus subtilis), Q9F4F7; Potency, µM, for inactives: largest response in the series, negative = inhibition, usual class: inhibitors; Biochemical Sfp PPTase activity, qHTS;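 note: the enzyme is Sfp with the accession as filed and its product quenches rhodamine fluorescence; 0% = enzyme reaction without inhibitor and -100% = no enzyme wells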
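Buffer: 50 mM Hepes-Na pH 7.6, 10 mM MgCl2, 0.01% Nonidet P-40, 0.01% BSA. Enzyme 15 nM, pre-exposed to compound 15 min; substrates then added and fluorescence change tracked over 30 min.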
ClpP mod – qHTS Assay for Activators of ClpP; ATP-dependent Clp protease proteolytic subunit (Bacillus subtilis (strain 168)), P80244; purified B. subtilis ClpP, FRET peptide cleavage, 20 min; Potency, µM (series often up to 57.5 µM), without a hit: top-dose activity change, negative = active; 340,000 tested, 1.9% active; active = well fitted falling curve with a large enough effect; inconclusive = small, poorly fitted or top-dose-only effect; inactive = no such curve, though single readings can be large or run the other way; note: the source files actives as falling curves though it sought activators and does not explain the sign; nearly all actives have a fitted effect of over 65% in size
Target sequence (P80244 whole entry, looked up): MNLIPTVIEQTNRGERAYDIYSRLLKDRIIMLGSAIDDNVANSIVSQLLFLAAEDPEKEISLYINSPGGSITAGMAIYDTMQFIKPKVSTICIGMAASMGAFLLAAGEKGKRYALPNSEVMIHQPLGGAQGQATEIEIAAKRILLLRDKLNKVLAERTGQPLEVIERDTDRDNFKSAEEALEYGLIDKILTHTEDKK
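Purified B. subtilis ClpP, 10 microg/mL final in Tris/HCl pH8 with KCl, BSA, glycerol and Tween-20, cleaved an Abz/nitrotyrosine-quenched decapeptide. Fluorescence (ex 320, em 430) was read at 0 and 20 min at room temperature. Delta was normalized to 5.8 microM ADEP and DMSO/no-enzyme controls.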
VP16 counter – VP16 counterscreen qHTS for inhibitors of ROR gamma transcriptional activity. Potency, µM (highest dose often 53.6 µM), for the others: top-dose activity, negative = inhibition, usual class: inhibitors. Drosophila S2 Gal4-VP16 UAS-luciferase, luminescence, 20 h. 310,000 tested, 3.5% active. AID 2546, 2010;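 note: Gal4-VP16 expression switched on by copper sulfate through the metallothionein promoter; % is set by controls: 0 for no effect and ±100 for the full control effect; nearly all actives have a fitted effect of over 50% in size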
RORg inh – qHTS for inhibitors of ROR gamma transcriptional activity; Nuclear receptor ROR-gamma (Mus musculus), P51450; Potency, µM (titrated, usually from 53.6 µM), without a hit: at the highest dose activity change, negative = inhibition, most hits filed as inhibitors; 310,000 tested, 5.4% active; Drosophila S2 Gal4-RORgamma UAS-luciferase reporter, 20 h; AID 2551, 2010; note: % is set by controls: 0 for no effect and ±100 for the full control effect; nearly all actives have a fitted effect of over 60% in size
Target sequence (P51450 whole entry, looked up, the tested form may be a part): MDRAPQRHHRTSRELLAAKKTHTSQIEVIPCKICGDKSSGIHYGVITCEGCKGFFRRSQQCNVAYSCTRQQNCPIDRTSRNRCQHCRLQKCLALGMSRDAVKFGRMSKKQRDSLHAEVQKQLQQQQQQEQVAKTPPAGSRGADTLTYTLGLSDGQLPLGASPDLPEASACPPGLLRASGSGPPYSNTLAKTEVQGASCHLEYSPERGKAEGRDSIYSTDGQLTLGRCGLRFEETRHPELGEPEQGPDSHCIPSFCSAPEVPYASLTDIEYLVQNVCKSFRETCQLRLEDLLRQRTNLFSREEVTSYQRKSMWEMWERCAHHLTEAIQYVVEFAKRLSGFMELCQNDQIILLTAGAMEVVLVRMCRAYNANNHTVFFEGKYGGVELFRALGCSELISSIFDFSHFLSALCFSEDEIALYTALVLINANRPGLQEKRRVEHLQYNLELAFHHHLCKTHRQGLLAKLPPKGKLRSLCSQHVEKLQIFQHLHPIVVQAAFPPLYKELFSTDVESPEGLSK
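Schneider cells (Drosophila), stable Gal4 DBD–ROR gamma + UAS-luc; 1 hr cmpd preincubation; Cu2+ induction 700 uM final; 20 hr ambient; luminescence.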
Numbers without * were called inactive; ? = inconclusive; · = no result given; ! = not confirmed by another sample; [ ] = dose if it differs, or a comment. An excerpt weighted towards active compounds, which were near 8.1% of everything screened. Unless noted, calls come from the whole dose curve; as a rule, active = well fitted curve in the direction sought with a large enough effect; inconclusive = small, poorly fitted or top-dose-only effect, or another doubt; inactive = no such curve, though single readings can be large; an effect the other way counts as inactive or inconclusive. Potency is the fitted concentration of half-maximal effect.

SMILES	Epigenetic reg	PINK1 modulator	Sfp inh	ClpP mod	VP16 counter	RORg inh
CCOC(=O)C1CCCN(C(=O)c2cc3c(=O)n(C)c4ccccc4c3s2)C1 (stereo not drawn)	0%	-1%	·	5%	·	·
Cc1ccc(-c2nn(-c3ccccc3)cc2CN(Cc2ccccc2)C(=O)c2ccco2)o1	5%	·	18µM*	-13%	-86%	?
Cc1ccc2nc(-c3ccc(O)c(O)c3)cn2c1	·	?	56µM*	·	?	4%[1.91 µM]
Cc1ccc(O)c(NC(=S)NC(=O)C(C)C)c1	8%	-2%	-12%	·	-1%	11µM*
COc1ccc(/C(=N/Nc2ncnc3ccccc23)C(=O)O)cc1	·	0%	63µM*	·	0.5µM*	0.28µM*
Cc1onc(-c2c(F)cccc2Cl)c1C(=O)NC1C(=O)N2C1SC(C)(C)C2C(=O)O (stereo not drawn)	·	·	-21%	·	1%	-14%[10 µM]
Cc1ccc(S(=O)(=O)Nc2cccnc2)cc1	1%	0%	3%	0%	-2%	17%
COc1ccc(/C=C/c2c([N+](=O)[O-])c(=O)n(C)c(=O)n2C)c(OC)c1	-5%	7%	?	·	-11%	-19%
Cc1cccc(CNC(=O)c2cnn(-c3nccc(-c4cc5ccccc5o4)n3)c2C2CC2)n1	·	5%	·	·	·	·
C(=N\Nc1nc2ccccc2[nH]1)/c1ccccn1	-1%	0%	23%	1%	1.1µM*	0.56µM*
COc1ccc(CNC(=O)C(=O)Nc2ccccc2OC)cc1	-1%	8%	·	1%	·	·
O=C(CCCn1c(=S)[nH]c2cc3c(cc2c1=O)OCO3)NCc1cccc(Cl)c1	·	4%	15%	-2%	?	13µM*
O=[N+]([O-])c1cccc(S(=O)(=O)NCc2ccncc2)c1	·	-1%	22%	·	10µM*	23%
Cn1c(N=NC(=O)c2ccccc2)c(O)c2ccccc21	1%	1%	4%	0%	?	8.9µM*
NCCc1ccc(O)c(O)c1	0%	3%	79µM*!	-2%	1%	3%[10 µM]
Cc1ccc(CSC2=NC(C)(C)Nc3ccccc32)c(C)c1	-2%	?	·	-18%	·	·
COc1cccc(NC(=O)CSc2nc3c([nH]c4ccccc43)c(=O)n2C)c1	2%	2%	14%	·	-10%	-20%
CC(=O)OCC(=O)[C@@]12OC3(CCCC3)OC1CC1C3CCC4=CC(=O)C=C[C@@]4(C)[C@]3(F)C(O)C[C@]12C (stereo partly drawn)	-1%	·	-7%	·	-11%	3.5µM*
CCC(=O)c1ccc(N2CCN(C(=O)c3ccccc3F)CC2)c(F)c1	3%	1%	-3%	·	-14%[10 µM]	19%
COc1ccc(-c2csc3nc(C)nc(N4CCN(C(C)=O)CC4)c23)cc1OC	-3%	0%	12%	·	-7%	-9%
CC(=O)NS(=O)(=O)c1ccc(NC(=O)/C=C/c2ccco2)cc1	0%	1%	56µM*	·	-4%	0%
CCOC(=O)c1sc2ccccc2c1OC(=O)c1ccc(C)cc1	-1%	2%	10%	2%	1%	?
COc1cc2c(C#N)c(N3CCN(c4ccccc4OC)CC3)nc(N)c2c(N)n1	0%	-1%	-22%	32µM*	0%	-19%
COc1ccc(Cl)cc1NC(=S)NN1CCOCC1	-2%	1%	18%	·	?	5µM*
Cc1ccn2c(Nc3ccc4c(c3)OCO4)c(-c3ccc(N(C)C)cc3)nc2c1	2%	1%	·	4%	·	·
SMILES	Epigenetic reg	PINK1 modulator	Sfp inh	ClpP mod	VP16 counter	RORg inh
COc1cccc(C2C=C(c3ccc(C)c(C)c3)Nc3nnnn32)c1OC (stereo not drawn)	1%	12%	·	-6%	·	·
Cc1cccc(NC(=O)CN2C(=O)c3cccnc3Oc3ccc(Cl)cc32)c1C	-1%	2%	·	-2%	·	·
Cc1cccc(C(=O)NCc2nc(-c3cccc(NC(=O)c4ccoc4C)c3)oc2C)n1	·	0%	·	·	·	·
CCn1c(=O)c(C(=O)Nc2nc3ccccc3[nH]2)c(O)c2ccccc21	-1%	?	2%	-9%	8.9µM*	11µM*
CCCc1cc(=O)n(-c2nc3ccccc3s2)[nH]1	0%	2%	-1%	0%	0%	?
O=C(NN=C1CCN(Cc2ccccc2)CC1)c1cc2ccccc2cc1O	-1%	0%	-13%	-1%	1%	4%
c1ccc2c(Nc3ccc4c(c3)OCCO4)c3c(nc2c1)CCCC3	0%	40µM*	50µM*	·	-5%	13%
COc1cccc2sc(N(CCCN(C)C)C(=O)c3ccc(S(=O)(=O)N4CCc5ccccc5C4)cc3)nc12	·	2%	-19%	-4%	28µM*	-89%
O=C1CC(Sc2cccs2)C(=O)N1c1ccccc1 (stereo not drawn)	0%	1%	-29%	·	7.9µM*	4.5µM*
COc1ccc(C(=O)/C=C2\C(=O)Nc3ccc(Br)cc32)cc1	·	-3%	·	1%	·	·
CCOC(=O)c1c(OCC)[nH]c2c1cc(O)c1ccccc12	1%	-1%[38.3 µM]	?	22µM*	?	?
O=C(NCc1ccccn1)c1ccc2ccccc2n1	-1%	1%	14%	-3%	10µM*	3.5µM*
CCOC(=O)c1cc(-c2ccco2)nc2c1c(C)nn2-c1ccccc1	-1%	6%	?	-5%	?	-4%
O=C(NCCCN1CCN(c2ccccc2F)CC1)c1ccc2nc(N3CCCCC3)sc2c1	-4%	-1%	·	-11%	·	·
Cc1ccc(S(=O)(=O)c2nc(S(C)(=O)=O)sc2N(C)Cc2ccccc2)cc1	-7%	-1%	·	0%	·	·
Cc1cc(C(=O)OC(C(=O)Nc2cccc(C(F)(F)F)c2)c2ccccc2)c(C)o1 (stereo not drawn)	0%	35µM*	24%	-16%	?	29%
O=C(COc1ccccc1-c1ccccc1)NCc1ccco1	0%	-3%	89µM*	·	?	?
COC(=O)c1ccc([C@H]2Nc3ccc(S(=O)(=O)Nc4ccc(F)cc4)cc3[C@H]3C=CC[C@H]32)cc1	0%	1%	·	0%	·	·
O=C(C#Cc1cccc([N+](=O)[O-])c1)c1ccccc1	?	·	?	·	3.2µM*	2.8µM*
